Our source for the outcome and AC50 values is PubChem BioAssay (EPA / NIEHS).

Activity calls are given as the source filed them. How the source made its calls: active means hit-call score of the fitted dose curve at least 0.9, where 1 is the maximum; inactive means score below 0.9.

Read-out in assay [1]: Human Leukocyte Antigen - DR isotype (HLADR), HLA-DRA (gene 3122)
Briefly: BSK_BE3C_HLADR: BioMAP Diversity Plus: BE3C Assay for Human Leukocyte Antigen - DR isotype (HLADR) Biomarker Activity (AID 2283032). The note with it: primary human bronchial epithelial cells; actives raise or lower the signal. Put shortly: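 Cell-surface HLA-DR ELISA readout at 24 h after dosing in the BE3C primary human lung bronchial epithelial system; gain or loss of signal against DMSO, with parallel sulforhodamine B staining of total protein for overt cytotoxicity.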

Read-out in assay [2]: Vascular cell adhesion molecule 1 (VCAM1), VCAM1 (gene 7412)
Nature of the assay: BSK_4H_VCAM1: BioMAP Diversity Plus: 4H Assay for Vascular cell adhesion molecule 1 (VCAM1) Biomarker Activity (AID 2283033).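 Further: cell-surface VCAM-1 protein measured by ELISA.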 The note with it: primary human endothelial cells (HUVEC); actives raise or lower the signal. Put shortly: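 VCAM-1 ELISA read 24 h after chemical dosing of HUVEC in the BioMAP 4H system, with gain or loss of signal fitted relative to DMSO. Parallel SRB staining (560 nm) checked overt cytotoxicity.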

Read-out in assay [3]: Interferon-gamma inducible Protein 10 (IP10), CXCL10 (gene 3627)
Briefly: BSK_BE3C_IP10: BioMAP Diversity Plus: BE3C Assay for Interferon-gamma inducible Protein 10 (IP10) Biomarker Activity (AID 2283034). The note with it: primary human bronchial epithelial cells; actives raise or lower the signal. The method in brief:
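IP-10 quantified by ELISA in human primary bronchial epithelial cell cultures at 24 hours post-dosing. Gain or loss of signal fitted relative to DMSO; parallel SRB staining assessed overt cytotoxicity.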

Read-out in assay [4]: Monokine induced gamma interferon (MIG), CXCL9 (gene 4283)
Nature of the assay: BSK_BE3C_MIG: BioMAP Diversity Plus: BE3C Assay for Monokine induced gamma interferon (MIG) Biomarker Activity (AID 2283035). The note with it: primary human bronchial epithelial cells; actives raise or lower the signal. The method in brief:
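ELISA quantified MIG after 24 h exposure of primary bronchial epithelial cultures, analysed in both directions relative to DMSO. Cytotoxicity tracked in parallel cultures by sulforhodamine B staining.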

Read-out in assay [5]: Transforming growth factor beta 1 (TGFb1), TGFB1 (gene 7040)
Nature of the assay: BSK_BE3C_TGFb1: BioMAP Diversity Plus: BE3C Assay for Transforming growth factor beta 1 (TGFb1) Biomarker Activity (AID 2283036;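 further: TGF-b1 protein level measured by ELISA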). As to conditions: primary human bronchial epithelial cells; actives raise or lower the signal. The method in brief: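 ELISA readout of TGF-b1 from human lung bronchial epithelial primary cells, taken 24 h post-treatment. Gain or loss of signal fitted relative to DMSO baseline, with parallel SRB staining for overt cytotoxicity.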

Read-out in assay [6]: Plasminogen activator inhibitor-1 (PAI1), SERPINE1 (gene 5054)
Nature of the assay: BSK_BE3C_PAI1: BioMAP Diversity Plus: BE3C Assay for Plasminogen activator inhibitor-1 (PAI1) Biomarker Activity (AID 2283037). As to conditions: primary human bronchial epithelial cells; actives raise or lower the signal. Put shortly:
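PAI-1 was measured by ELISA in human primary bronchial epithelial cultures 24 h after chemical dosing, with cytotoxicity checked by SRB total-protein staining in parallel cultures. Activity was fitted in both directions relative to DMSO.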

Read-out in assay [7]: urokinase plasminogen activator (uPA), PLAU (gene 5328)
Briefly: BSK_BE3C_uPA: BioMAP Diversity Plus: BE3C Assay for urokinase plasminogen activator (uPA) Biomarker Activity (AID 2283038).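 Further: uPA protein level quantified by ELISA in cell cultures; uPA read one day after compound addition.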 The note with it: primary human bronchial epithelial cells; actives raise or lower the signal. The method in brief: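 ELISA for uPA on human primary bronchial epithelial cultures 24 h post-treatment, gain or loss against DMSO. Parallel SRB staining (0.1% after 10% TCA fixation, 560 nm) assessed overt cytotoxicity.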

Read-out in assay [8]: Urokinase-type plasminogen activator receptor (uPAR), PLAUR (gene 5329)
Nature of the assay: BSK_BE3C_uPAR: BioMAP Diversity Plus: BE3C Assay for Urokinase-type plasminogen activator receptor (uPAR) Biomarker Activity (AID 2283039).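 Further: cells exposed to compound for one day before measurement.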 As to conditions: primary human bronchial epithelial cells; actives raise or lower the signal. The method in brief: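 uPAR levels were measured by ELISA after 24 h compound treatment of primary human bronchial epithelial cells, fitted in both directions relative to DMSO. Parallel SRB staining served as the cytotoxicity read-out.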

Read-out in assay [9]: Interleukin-6 (IL6), IL6 (gene 3569)
Nature of the assay: BSK_CASM3C_IL6: BioMAP Diversity Plus: CASM3C Assay for Interleukin-6 (IL6) Biomarker Activity for (AID 2283040). As to conditions: primary human coronary artery smooth muscle cells; actives raise or lower the signal.

Read-out in assay [10]: Tissue plasminogen activator (tPA), PLAT (gene 5327)
Briefly: BSK_BE3C_tPA: BioMAP Diversity Plus: BE3C Assay for Tissue plasminogen activator (tPA) Biomarker Activity (AID 2283041).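 Further: tPA level quantified by ELISA one day after compound addition.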 The note with it: primary human bronchial epithelial cells; actives raise or lower the signal. Put shortly: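 tPA measured by ELISA 24 h after dosing human primary bronchial epithelial cells (BE3C system). Changes in either direction were fitted against DMSO. Parallel cultures were stained with SRB to flag overt cytotoxicity.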

Read-out in assay [11]: Interleukin-8 (IL8), CXCL8 (gene 3576)
Nature of the assay: BSK_CASM3C_IL8: BioMAP Diversity Plus: CASM3C Assay for Interleukin-8 (IL8) Biomarker Activity (AID 2283042).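 Further: IL-8 protein level quantified by ELISA.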 As to conditions: primary human coronary artery smooth muscle cells; actives raise or lower the signal.

Read-out in assay [12]: Human Leukocyte Antigen - DR isotype (HLADR), HLA-DRA (gene 3122)
Briefly: BSK_CASM3C_HLADR: BioMAP Diversity Plus: CASM3C Assay for Human Leukocyte Antigen - DR isotype (HLADR) Biomarker Activity (AID 2283043).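 Further: cell-surface HLA-DR protein level quantified by ELISA.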 As to conditions: primary human coronary artery smooth muscle cells; actives raise or lower the signal.

Read-out in assay [13]: Macrophage colony-stimulating factor (MCSF), CSF1 (gene 1435)
Nature of the assay: BSK_CASM3C_MCSF: BioMAP Diversity Plus: CASM3C Assay for Macrophage colony-stimulating factor (MCSF) Biomarker Activity (AID 2283044).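 Further: M-CSF protein amount quantified by ELISA after 24 h exposure.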 As to conditions: primary human coronary artery smooth muscle cells; actives raise or lower the signal.

Read-out in assay [14]: Low-density lipoprotein receptor (LDLR), LDLR (gene 3949)
Briefly: BSK_CASM3C_LDLR: BioMAP Diversity Plus: CASM3C Assay for Low-density lipoprotein receptor (LDLR) Biomarker Activity (AID 2283045).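 Further: LDLR protein level on the cell surface quantified by ELISA.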 The note with it: primary human coronary artery smooth muscle cells; actives raise or lower the signal.

Read-out in assay [15]: Monocyte Chemoattractant Protein-1 (MCP1), CCL2 (gene 6347)
Briefly: BSK_CASM3C_MCP1: BioMAP Diversity Plus: CASM3C Assay for Monocyte Chemoattractant Protein-1 (MCP1) Biomarker Activity (AID 2283046).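 Further: MCP-1 level quantified by ELISA 24 h after dosing.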 The note with it: primary human coronary artery smooth muscle cells; actives raise or lower the signal.

The nature of assay [16]: BSK_CASM3C_Proliferation: Cell Proliferation Assessment in the BioMAP Diversity Plus: CASM3C Assay (AID 2283047).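 Further: sulforhodamine B total protein stain as relative cell number at 560 nm; sub-confluent cells exposed 48 h before staining; fitted both ways against DMSO so gain or loss of cell number.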 The note with it: primary human coronary artery smooth muscle cells.
Read-out in assay [17]: Monokine induced gamma interferon (MIG), CXCL9 (gene 4283)
Nature of the assay: BSK_CASM3C_MIG: BioMAP Diversity Plus: CASM3C Assay for Monokine induced gamma interferon (MIG) Biomarker Activity (AID 2283048).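 Further: MIG protein level measured by ELISA.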 As to conditions: primary human coronary artery smooth muscle cells; actives raise or lower the signal.

Read-out in assay [18]: serum amyloid A (SAA), SAA1 (gene 6288)
Briefly: BSK_CASM3C_SAA: BioMAP Diversity Plus: CASM3C Assay for serum amyloid A (SAA) Biomarker Activity (AID 2283049).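 Further: SAA protein level quantified by ELISA.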 As to conditions: primary human coronary artery smooth muscle cells; actives raise or lower the signal.

The nature of assay [19]: BSK_CASM3C_SRB: Viability Assessment in the BioMAP Diversity Plus: CASM3C Assay (AID 2283050). As to conditions: primary human coronary artery smooth muscle cells.
Read-out in assay [20]: Thrombomodulin, THBD (gene 7056)
Nature of the assay: BSK_CASM3C_Thrombomodulin: BioMAP Diversity Plus: CASM3C Assay for Thrombomodulin Biomarker Activity (AID 2283051).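 Further: thrombomodulin protein level measured by ELISA 24 h after dosing.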 As to conditions: primary human coronary artery smooth muscle cells; actives raise or lower the signal.

As to `NNC(=O)c1ccncc1`, the outcome in [1], in assay [2], in assay [3], in assay [4], in [5] and in assay [6] was inactive. The result in assay [7], in assay [8], in assay [9], in assay [10], in assay [11] and in assay [12] was inactive. The outcome in assay [13], in assay [14], in assay [15], in assay [16], in assay [17] and in [18] was inactive. Also, the result in [19] and in assay [20] was inactive.

Regarding `OCCOCCOCCO`, the outcome in assay [1], in assay [2], in assay [3], in [4], in assay [5] and in [6] was inactive. Moreover, the result in assay [7], in [8], in assay [9], in [10], in assay [11] and in [12] was inactive. The result in assay [13], in assay [14], in assay [15], in assay [16], in [17] and in assay [18] was inactive. Also, the outcome in assay [19] and in assay [20] was inactive.

`CCOC(N)=O`: the outcome in [1], in [2], in assay [3], in assay [4], in assay [5] and in assay [6] was inactive. Moreover, the outcome in assay [7], in assay [8], in assay [9], in [10], in assay [11] and in assay [12] was inactive. For the same molecule, the outcome in [13], in assay [14], in assay [15], in assay [16], in [17] and in [18] was inactive. For the same molecule, the outcome in [19] and in [20] was inactive.

Take `O=C(O)c1cccc(C[C@@H]2COc3ccc(OCc4nc5cc(F)ccc5s4)cc3[C@@H]2O)c1`: the result in assay [1], in [2], in assay [3], in assay [4], in assay [5] and in [6] was inactive. Moreover, the outcome in [7], in assay [8], in assay [9], in assay [10], in [11] and in assay [12] was inactive. Moreover, the outcome in assay [13], in assay [14], in assay [15], in assay [17], in assay [18] and in assay [19] was inactive. Moreover, in assay [20], the result was inactive. Further, the AC50 in assay [16] is 12.9 µM (active).

For `O=C(O)c1ccc2c(c1)nc(C(=O)NC1CCN(C3CC3)CC1)n2Cc1cc(-c2ccc(Cl)s2)on1`, the result in [1], in assay [2], in assay [3], in assay [4], in [5] and in assay [6] was inactive. The outcome in assay [7], in assay [8], in assay [9], in assay [10], in assay [11] and in assay [12] was inactive. In addition, the outcome in assay [13], in assay [14], in [15], in assay [16], in assay [17] and in [18] was inactive. Besides, the result in assay [19] and in assay [20] was inactive.

As to `CCc1cccc(CC)c1N`, the result in assay [1], in [2], in assay [3], in assay [4], in assay [5] and in assay [6] was inactive. Further, the result in assay [7], in assay [8], in assay [9], in assay [10], in assay [11] and in [12] was inactive. Moreover, the outcome in assay [13], in assay [14], in assay [15], in assay [16], in [17] and in assay [18] was inactive. The outcome in assay [19] and in assay [20] was inactive.

As usually defined, the AC50 is the concentration at which the activity in the assay is half-maximal.
